Screening results (PubChem)
The sample as a whole holds a higher share of hits than the screen did.
Tgondii IFNg: T. gondii growth inhibition with IFN-gamma, primary screen, cell-based; 3.8% of 69,000 active; Toxoplasma gondii growth in IFN-gamma-treated host cells; hits give low values; activity change, negative = inhibition, % (concentration not given with the values); AID 1259416, 2018; in the data active = activity change below about -70%, passing the limit was not always enough;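 note: host cells are HeLa cells infected with Toxoplasma gondii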
An asterisk follows results filed as active; i = inactive; ! = not confirmed by another sample.

SMILES	Tgondii IFNg
CN1CCN(CCCN2c3ccccc3Sc3ccc(C(F)(F)F)cc32)CC1	-79.8*!
CCC(=O)NCc1ccccc1-c1ccccc1CO	-38.6
CC12C(=O)OC(=O)C1(C)C1CCC2O1 (configuration not stated)	-86.2*
c1ccc2c3c([nH]c2c1)CCN(c1cc(N2CCOCC2)ncn1)C3	193.3
c1ccc2c(c1)nc1c2ccc2[nH]onc21	-2.2
CCN(C)Cc1ccc(-c2nc(-c3ccncc3)cc(=O)[nH]2)cc1	0.1
O=C1CSC(=O)N1CC(O)Cn1c2ccccc2c2ccccc21 (configuration not stated)	26.8
O=C(NCc1csc(N2CCOCC2)n1)c1cccc2ccnn12	32.8
O=C1NCCN2CCN(c3nc4ccc(Cl)cc4s3)CC12 (configuration not stated)	363.9
COc1ccc2c3c(n(C)c2c1)[C@@H](CO)N(C(=O)CC1CC1)CC31CN(C(=O)NC(C)C)C1	128.6
NCC1Cc2cc(-c3ccc(C(=O)N4CCCC4)o3)cc(Cl)c2O1 (configuration not stated)	-8.4
C=C(C)COc1cccc(C(=O)N(C)CC2(CO)CCOCC2)c1	13.4
O=C(Nc1cccc(Cn2cccn2)c1)C(c1ccc(F)cc1)N1CCOCC1 (configuration not stated)	4.3
COc1ccc(N2CCCN(C(=O)c3ccc4nc(C)sc4c3)CC2)cc1	353.2
Cc1ccc2c(Br)cc(Br)c(OC(=O)c3ccccc3)c2n1	-85.1*
COc1ccc(Cl)cc1C(=O)Nc1ccc2c(c1)CCC(=O)N2C	43.5
CC(C)ON([C@@H](C(=O)NO)C(C)C)S(=O)(=O)c1ccc(-c2ccccc2)cc1	-75.2*
CCc1ccc(NC(=O)N2CCN(Cc3nc(-c4ccc(C)cc4)oc3C)CC2)cc1	-0.8
CCC1CN(Cc2ccc(Cn3cccn3)cc2)CCN1C(C)C (configuration not stated)	-7.4
COc1cc(/C=C/C(=O)N2CCN(CC(=O)N3CCCC3)CC2)cc(OC)c1OC	13.2
COCC#Cc1ccc2c(c1)O[C@H](CN(C)C(=O)C1CCOCC1)[C@H](C)CN([C@H](C)CO)S2(=O)=O	64.7
CC(=O)c1c(C)nc(-c2ccc(C(F)(F)F)cc2)nc1SCc1ccccc1	-77.8*
O=C(Nc1ccc(Nc2ccccc2)nc1)c1ccccc1C1CCNC1 (configuration not stated)	10.1
CC(C)(C)C(=O)N1CCN(c2cccc(Cl)c2)CC1	-44.1
COc1cccc(NC(=O)N2CCc3nc(-c4ccc(C)cc4)sc3C2)c1	-121.2*
SMILES	Tgondii IFNg
COc1ccc(CN2C(=O)N(C)C3(CCN(Cc4nc(-c5ccccc5)cs4)CC3)C2=O)cc1	-25.5
CCOc1ccccc1CNc1nc(-c2nnc(-c3ccc(OC)cc3)o2)nc2ccccc12	-13.1
CCc1ccc(NC(=S)Nc2ccc(Cl)cc2C(=O)c2ccccc2)cc1	-95.9*
COCCCN1CCc2nc(SCc3nc(-c4ccccc4)oc3C)[nH]c(=O)c2C1	6.1
CCS(=O)(=O)N1CCC2(CC1)OC(=O)C(C)=C2C(=O)NCCCN1CCCCCC1	-0.7
CCOCC1CC2(COCCN2S(=O)(=O)c2cccc(F)c2)CO1 (configuration not stated)	0.1
Cc1c(Nc2nc3nonc3nc2Nc2cccc(Cl)c2)c(=O)n(-c2ccccc2)n1C	-24.2
Cn1c(-c2ccccc2)cnc1NC(=O)C(c1ccc(F)cc1)N1CCOCC1 (configuration not stated)	64.6
O=C(NCCc1csc(-c2ccccc2)n1)C1CCN(C(=O)CCc2ccccc2)CC1	-9.9
O=c1c(Nc2ccccc2)c(Nc2ccccc2)c1=O	-81.9*
COc1ccc(-c2ccc([C@H]3[C@@H](C#N)N(C(=O)NC(C)C)[C@H]3CO)cc2)cc1	-75.7*
CN1CCC(CN2CCN(CCC(=O)Nc3cccnc3)CC2)CC1	-19.4
O=c1[nH]cc(F)c(=O)[nH]1	-96.3*!
COc1ccc(CCN(C)CCCC(C#N)(c2cc(OC)c(OC)c(OC)c2)C(C)C)cc1OC (configuration not stated)	-47.3
CCc1nccc(-c2c(-c3ccccc3)ncn2CC2(CO)CCOCC2)n1	-82.6*
Cc1cccc(CN2C[C@H]3[C@H](C(=O)Nc4ccccc4)CCS(=O)(=O)[C@H]3C2)c1	-114.7*
CC(C)C(=O)NCCc1csc(C2CCN(C(=O)NC(C)(C)C)CC2)n1	39.7
COc1ccc(CNc2nc(-c3nnc(-c4cccc(C)c4)o3)nc3ccccc23)cc1	108.8
C[C@@H]1CCCCO[C@@H](CN(C)C(=O)C2CCCCC2)[C@H](C)CN([C@H](C)CO)C(=O)c2cc(NS(=O)(=O)c3ccccc3)ccc2O1	21.1
c1ccc(-c2cc3ncnc(N4CCSCC4)c3s2)cc1	-98.7*
c1csc(-c2nc3ccc4ccccc4c3c3c2CCC3)c1	120.7
CC(C)Cc1nc(CN(C)Cc2ncc[nH]2)no1	8.6
CN1C[C@@H]2CC[C@H](CC1=O)N2C(=O)c1cc(=O)[nH]c2ccc(F)cc12	-15.3
COc1ccc(CN(C)C[C@H]2OCCCC[C@@H](C)Oc3ccc(NC(=O)C4CCCCC4)cc3C(=O)N([C@H](C)CO)C[C@H]2C)cc1	38.9
COc1ccc2c3c(n(C)c2c1)[C@H](CO)N(S(C)(=O)=O)CC31CCN(Cc2nccs2)CC1	86.0
SMILES	Tgondii IFNg
CC1=C(C(=O)NCCN2CCC(Cc3ccccc3)CC2)C2(CCCCC2)OC1=O	-83.9*
O=C(COC(=O)CN1C(=O)C(=O)c2ccccc21)Nc1nc2c(s1)CCCC2	-9.6
CCOc1ccc(NC(=O)N2CCc3nc(-c4cccc(OC)c4)sc3C2)cc1	16.7
Cc1ccsc1[C@@H]1CCN(C(=O)c2ccncc2Cl)C[C@H]1O	1.0
O=S(=O)(N1CCCCC1)N1CCc2nc(C3CCNCC3)ncc2C1	-9.3
O=c1cc(Cc2csc(-c3ccncc3)n2)nc2cc(-c3ccc(F)cc3)[nH]n12	28.7
C[C@H](CO)N1C[C@H](C)[C@H](CN(C)Cc2ccc(C(F)(F)F)cc2)Oc2c(NC(=O)NC3CCCCC3)cccc2C1=O	-6.6
CC1CCCC(C)N1C(=S)NCCCN1CCOCC1 (configuration not stated)	-79.6*
Cn1c(C(=O)NCc2cccc(F)c2)nc2c1CCN(S(C)(=O)=O)C2	-8.8
CN1CCN(c2ccc3ccc(C(=O)Nc4cccc(F)c4)cn23)CC1	-0.9
Nc1nnc(CCN2CCc3ccccc3C2)s1	33.7
C=C1/C(=C\C=C2/CCC[C@]3(C)[C@@H]([C@H](C)/C=C/C=C/C(O)(CC)CC)CC[C@@H]23)C[C@@H](O)C[C@@H]1O	10.6
Cc1nc(CC(=O)N2CCC(c3ccccc3C(=O)O)C2)cs1 (configuration not stated)	31.2
CN(C)C(=O)[C@@H]1C[C@@H]2OCC[C@@H]2N(CCOCc2ccccc2)C1	2.0
CCOc1ncnc2c1CCN(c1cc(C(F)(F)F)ncn1)CC2	0.5
CN(C)c1nc2c(c(N3CCn4cncc4C3)n1)CCCC2	51.0
CCCCc1cn(CC2CCN(C(=O)c3cncc(C)c3)CC2)nn1	4.4
CC(C)c1ccc(NC(=O)CSc2nccc(-c3csc(-c4ccccc4)n3)n2)cc1	-21.9
COc1cc(OC)c(NC(=O)NCC(c2cccnc2)c2cn(C)c3ccccc23)cc1Cl (configuration not stated)	i
